{"source": "PubChem BioAssay AID651819", "about": "(National Center for Advancing Translational Sciences (NCATS), 2012)", "note": "Hit rate of the full screen: of about 360,000 compounds, about 1,100 (0.31%) were called active. The sample holds actives, similar compounds and a random draw of the others, so the mix is not that of the screen. Unmarked numbers belong to inactive results. No stated cut-off is given here; in the data, active means activity change below about -30%; inactive means the rest. On the % scale 0 is the no-effect control and ±100 the full control effect.", "data": [{"test_system": "cytosolic chaperonin (CCT/TRiC complex)", "experiment": "High-Throughput Screening for Modulators of Cytosolic Chaperonin Activity", "settings": "purified chaperonin ATPase assay, HTRF ADP detection, 30 min; stronger effect = lower value", "excerpt": "The eukaryotic chaperonin named TRiC (for TCP-1 ring complex), also called CCT (for chaperonin containing TCP1), is an essential and conserved chaperone required for the folding and activation of 10-15% of the proteins encoded by the human genome. […] Despite its central role in cellular folding, little is known about TRiC mechanism and mode of substrate binding. Currently, no specific TRiC inhibitors are available. Given the early promise of other chaperone-directed inhibitors as cancer therapeutics (e.g. HSP90 inhibitors), inhibitors of TRiC activity may also selectively target transformed cells and have potential use as therapeutics for cancer.\nTo this end, a miniaturized assay was developed to screen against the Molecular Libraries Small Molecule Repository (MLSMR).\nNIH Chemical Genomics Center [NCGC]\nNIH Molecular Libraries Probe Centers Network [MLPCN]\nAssay Submitter (PI): Judith Frydman, Stanford University\n1.5 uL/well TRiC enzyme suspended in buffer (30 mM TRIS pH7.4, 100 mM KCl, 5 mM MgCl2, 1 mM DTT) was added with BioRAPTR FRD dispenser at 40 nM or 20 nM (based on the enzymatic activity of used batches) final concentration to a white solid bottom medium binding 1536-well plate (Greiner Bio-One, Monroe, NC), and quickly spanned down. 23 nl/well of compound solutions in DMSO were added with a pintool transfer (Kalypsis, San Diego, CA) at a single 76 uM final concentration. Next, 1.5 µl/well ATP was dispensed with BioraptR at 10 uM final concentration after which the plates were incubated at 37 deg C for 30 min. HTRF(R) Transcreener(R) ADP (Cisbio US, Bedford, MA) detection reagents were prepared accordingly to the protocol and dispensed into the plate (1.5 uL/well each), incubated for 30 min at ambient temperature. Then, the plates were read using Envision reader with excitation at 330nm and emission at 615nm (Eu(3)-Cryptate donor signal) and 665nm (d2 acceptor signal). The ratio of […] was calculated for each well.", "values": [{"smiles": "O=C1NC(=O)C(C/C=C/c2ccccc2)C(=O)N1", "activity change": "-117% (active)"}, {"smiles": "COc1ccc(CCn2c(O)c(C=NC3CC3)c(=O)[nH]c2=O)cc1OC", "activity change": "-0.86%"}, {"smiles": "CC(=O)Cc1ccc(OC(C)C)cc1", "activity change": "-4.19%"}, {"smiles": "O=C1NC(=O)C(Cc2ccccc2)C(=O)N1", "activity change": "-0.218%"}, {"smiles": "CCOC(=O)c1c(C)c(C(=O)N2CCC3(CC2)OCCO3)c(C)n1CC", "activity change": "-3.47%"}, {"smiles": "Nc1ccc([N+](=O)[O-])cc1", "activity change": "-35.1% (active)"}, {"smiles": "CC(C)(C)c1ccc(OC(=O)N2CCCCC2)cc1", "activity change": "-0.84%"}, {"smiles": "CSC1=NP(=S)(SC)N(C)c2nc3n(c21)CCC3", "note": "(stereo not given)", "activity change": "-0.177%"}, {"smiles": "COCCNC(=O)CN1C2CCC1CC(O)(c1cccnc1)C2", "note": "(stereo not given)", "activity change": "0.503%"}, {"smiles": "Cc1ccc(Cn2nnnc2CN2CCC(n3nnc4ccccc43)CC2)cc1", "activity change": "-0.0525%"}]}]}
